A short description of test [1]: antimalarial activity against Dd2 strain (AID 2302;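 active means growth inhibition above 50% at the single 2 µM test dose, taken to imply half-maximal potency below 2 µM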;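 further: 0% = DMSO untreated growth and 100% = chloroquine plus artemisinin killed control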). Conditions: P. falciparum Dd2 in RBCs, LDH growth readout, 72 h; at 2 µM; stronger effect = higher value.
A short description of test [2]: human hepatoma cell viability loss – ATP luminescence, cytotoxicity control for P. falciparum antimalarial project, primary screen (AID 2303;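 active means inhibition above 50%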;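 further: 0% = DMSO wells and 100% = digitonin-killed cells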). Particulars: HepG2 viability, 24-48 h, at 10 µM, stronger effect = higher value.
In test [3] the target is L-lactate dehydrogenase (Plasmodium falciparum (isolate CDC / Honduras)) (UniProt Q27743). Briefly: PfLDH activity inhibition – cell lysate, 3D7 strain, counter-screen for P. falciparum growth inhibition project (AID 2304).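 Further: 0% = vehicle and 100% = reference inhibitor.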 Conditions: P. falciparum 3D7 crude extract, LDH APAD/NBT absorbance; at 2 µM; stronger effect = higher value.
Sequence of L-lactate dehydrogenase (Plasmodium falciparum (isolate CDC / Honduras)) (Q27743 whole entry, looked up): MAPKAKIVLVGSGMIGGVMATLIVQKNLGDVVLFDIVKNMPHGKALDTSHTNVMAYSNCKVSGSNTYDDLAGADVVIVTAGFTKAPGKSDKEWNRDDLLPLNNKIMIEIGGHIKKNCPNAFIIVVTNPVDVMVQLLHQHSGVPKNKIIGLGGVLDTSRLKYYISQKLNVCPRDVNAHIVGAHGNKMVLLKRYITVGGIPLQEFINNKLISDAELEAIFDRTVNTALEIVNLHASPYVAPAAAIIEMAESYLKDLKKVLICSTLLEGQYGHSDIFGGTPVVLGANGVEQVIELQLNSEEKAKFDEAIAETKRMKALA
The nature of test [4]: inhibition of 3D7 malaria parasite growth – strain 3D7 (AID 2306).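 Further: 0% = DMSO wells and 100% = chloroquine plus artemisinin control wells.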 Particulars: P. falciparum 3D7 erythrocytic growth, LDH absorbance, 72 h; at 2 µM; stronger effect = higher value.
The target in test [5] is Calcium-dependent protein kinase 1 (Plasmodium falciparum (isolate 3D7)) (UniProt P62344). The test can be described thus: PfCDPK1 kinase inhibitors, biochemical, TCAMS library (AID 1159585; cut-off not given, nearly all actives have IC50 up to about 0.98 µM;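 further: inhibitors leave more ATP so luminescence rises with inhibition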). Particulars: recombinant PfCDPK1, Kinase-Glo ATP depletion luminescence.
Sequence of Calcium-dependent protein kinase 1 (Plasmodium falciparum (isolate 3D7)) (P62344 whole entry, looked up): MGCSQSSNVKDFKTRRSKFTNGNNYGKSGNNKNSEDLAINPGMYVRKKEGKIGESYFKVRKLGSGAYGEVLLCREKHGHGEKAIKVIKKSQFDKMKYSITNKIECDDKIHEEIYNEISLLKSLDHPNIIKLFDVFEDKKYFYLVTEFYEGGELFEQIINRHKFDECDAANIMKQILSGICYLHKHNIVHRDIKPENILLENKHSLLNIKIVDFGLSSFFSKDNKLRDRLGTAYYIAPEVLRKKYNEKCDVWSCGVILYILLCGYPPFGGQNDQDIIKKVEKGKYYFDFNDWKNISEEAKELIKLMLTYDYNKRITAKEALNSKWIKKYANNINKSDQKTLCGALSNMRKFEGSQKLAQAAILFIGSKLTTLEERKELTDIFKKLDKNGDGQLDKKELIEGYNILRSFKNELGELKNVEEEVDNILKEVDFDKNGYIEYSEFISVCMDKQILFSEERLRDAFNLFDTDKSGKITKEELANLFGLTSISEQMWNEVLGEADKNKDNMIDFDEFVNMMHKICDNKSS
Test [6] has as its target Plasmodium falciparum protein kinase 6 (PK6, PF3D7_1337100) (UniProt Q8IDW1). The test can be described thus: PfPK6 kinase inhibitors, biochemical, TCAMS library (AID 1159586). Conditions: recombinant PfPK6, Kinase-Glo ATP depletion luminescence.
In test [7] the target is Protein kinase 7 (PK7), Plasmodium falciparum 3D7 (PF3D7_0213400) (UniProt Q7YTF7). Briefly: inhibition of Plasmodium PK7 catalytic activity – biochemical, TCAMS antimalarial set, Kinase-Glo luminescence (AID 1159587). Conditions: recombinant PfPK7, Kinase-Glo ATP depletion luminescence.
Sequence of Protein kinase 7 (PK7), Plasmodium falciparum 3D7 (PF3D7_0213400) (Q7YTF7 1-343): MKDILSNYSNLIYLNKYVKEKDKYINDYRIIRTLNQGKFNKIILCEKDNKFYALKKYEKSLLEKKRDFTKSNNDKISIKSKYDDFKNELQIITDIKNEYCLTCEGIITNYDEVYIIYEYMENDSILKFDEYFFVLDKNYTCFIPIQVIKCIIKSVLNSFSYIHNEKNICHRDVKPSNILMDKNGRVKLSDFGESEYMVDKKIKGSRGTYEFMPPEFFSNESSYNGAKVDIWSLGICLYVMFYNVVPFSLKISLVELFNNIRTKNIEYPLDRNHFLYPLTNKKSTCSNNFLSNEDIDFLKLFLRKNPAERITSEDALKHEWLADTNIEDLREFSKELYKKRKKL
Test [8] concerns the target Calcium-dependent protein kinase 4 (Plasmodium falciparum (isolate 3D7)) (UniProt Q8IBS5). The test can be described thus: PfCDPK4 kinase inhibitors, biochemical, TCAMS library (AID 1159588; cut-off not given, nearly all actives have IC50 up to about 0.91 µM). Particulars: recombinant PfCDPK4, Kinase-Glo ATP depletion luminescence.
The test system of test [9] is Aerobactin synthetase IucA (Klebsiella pneumoniae). Briefly: inhibition of K. pneumoniae IucA enzyme – biochemical, Tocris library, absorbance (AID 1345561).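 Further: 100% = enzyme without compound and 0% = no enzyme.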 Conditions: purified IucA enzyme assay, absorbance (OD) read-out; stronger effect = lower value;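 tested at 8 µM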.
A short description of test [10]: viability loss in pontine glioma line – cell-based, SU-DIPG-XVII, MIPE5.0, CellTiter-Glo, qHTS, dose response (AID 1347060; cut-off not given, nearly all actives have AC50 up to about 26 µM;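 further: cells exposed to compound for 48 hours before viability readout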). Particulars: CellTiter-Glo ATP luminescence.
A short description of test [11]: viability loss in pontine glioma line – cell-based, JHH-DIPG-1, MIPE4.0, CellTiter-Glo, qHTS, dose response (AID 1347062; cut-off not given, nearly all actives have AC50 up to about 27 µM;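 further: cells exposed to compound for two days before readout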). Particulars: JHH-DIPG-1 viability, CellTiter-Glo ATP luminescence.
Test [12] can be described thus: viability loss in pontine glioma line – cell-based, SU-DIPG-IV, MIPE4.0, CellTiter-Glo, qHTS, dose response (AID 1347063; cut-off not given, nearly all actives have AC50 up to about 30 µM;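 further: compound exposure lasted 48 hours before the viability readout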). Conditions: CellTiter-Glo ATP luminescence.
Test [13] is described as follows: viability loss in pontine glioma line – cell-based, SU-DIPG-XXV, MIPE5.0, CellTiter-Glo, qHTS, dose response (AID 1347065; cut-off not given, nearly all actives have AC50 up to about 26 µM;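 further: cells exposed to compound for 48 hours before ATP readout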). Particulars: CellTiter-Glo ATP luminescence.
A short description of test [14]: JHH-DIPG-1 glioma cell viability, MIPE5.0 library, CellTiter-Glo luminescence, qHTS (AID 1347067; cut-off not given, nearly all actives have AC50 up to about 26 µM;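 further: cells exposed to compound for 48 hours before readout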). Particulars: JHH-DIPG-1 glioma viability, CellTiter-Glo ATP luminescence.
The nature of test [15]: growth inhibition of DIPG cells – cell-based, MIPE5.0 library, qHTS (AID 1347068; cut-off not given, nearly all actives have IC50 up to about 30 µM;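 further: cells exposed to compound for 48 hours before viability readout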). Conditions: SU-DIPG-XXV viability.
Test [16] can be described thus: viability loss with induced miR-34 in A549 – imaging, A549 dox-inducible miR-34, nuclei and caspase counts, primary screen (AID 1347080;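 active means compounds whose cell count with miR-34 switched on is under 0.7 times the count with it off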). Particulars: A549 miR-34 inducible, Hoechst nuclei count, 48 h.
Test [17] can be described thus: MELAS cybrid and Rieske KO viability enhancers – cell-based, MELAS cybrids, Rieske KO mouse fibroblasts, CellTiter-Glo, primary screen (AID 1508586;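 active means mean z-score across replicates of 1.96 or higher in either the MELAS or the Rieske mutant cell line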;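 further: z relative to plate mean and SD of compound and empty wells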). Conditions: low glucose.
The nature of test [18]: galactose survival enhancers in mitochondrial complex I cybrids – cell-based, galactose medium, ATP luminescence, primary screen (AID 1645843;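 active means z-score of at least 1.8 in each of two replicates, scored against plate mean and spread of sample wells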;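 further: positive z means more ATP and so rescue of galactose-driven cybrid death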). Particulars: complex I mutant cybrid cells, 72 h, stronger effect = higher value.
Test [19] in a line: viability loss in pontine glioma line – cell-based, SU-DIPG-XIII, MIPE4.0, CellTiter-Glo, qHTS, dose response (AID 1347061; cut-off not given, nearly all actives have AC50 up to about 37 µM;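 further: cells exposed to compound for 48 hours before readout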). Conditions: CellTiter-Glo ATP luminescence.
A short description of test [20]: viability loss in pontine glioma line – cell-based, SU-DIPG-XIII, MIPE5.0, CellTiter-Glo, qHTS, dose response (AID 1347064; cut-off not given, nearly all actives have AC50 up to about 23 µM;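 further: cells exposed to compound for 48 hours before the viability read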). Particulars: CellTiter-Glo ATP luminescence.
The nature of test [21]: growth inhibition of DIPG cells – cell-based, MIPE4.0 library, CellTiter-Glo luminescence, qHTS (AID 1347066; cut-off not given, nearly all actives have AC50 up to about 30 µM;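 further: cells exposed to compound for 48 hours before readout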). Particulars: SU-DIPG-VI viability, CellTiter-Glo ATP luminescence.
Where [22] appears, read: stronger effect = lower value, cell number ratio, induced over uninduced.
The mark [23] stands for this setting: measured here: relative caspase fold change +Dox/-Dox.
Where [24] appears, read: measured here: total cells with miR-34 induction, stronger effect = lower value.
[25] abbreviates: measured here: total cells without miR-34 induction.
The mark [26] stands for this setting: MELAS cybrid survival, CellTiter-Glo 48 h, stronger effect = higher value.
Where [27] appears, read: Rieske KO mouse fibroblast survival, CellTiter-Glo 72 h.

Several values for one entry are separate records, joined by “and”; a condition that tells them apart may be missing. Identical values can stand only once. Inconclusive results are not listed. For some assays here: Potency and affinity values are given separately. Activity calls are given as the source filed them. Unless noted, how the calls were made is not given here.

Sequence of Plasmodium falciparum protein kinase 6 (PK6, PF3D7_1337100) (Q8IDW1 1-305): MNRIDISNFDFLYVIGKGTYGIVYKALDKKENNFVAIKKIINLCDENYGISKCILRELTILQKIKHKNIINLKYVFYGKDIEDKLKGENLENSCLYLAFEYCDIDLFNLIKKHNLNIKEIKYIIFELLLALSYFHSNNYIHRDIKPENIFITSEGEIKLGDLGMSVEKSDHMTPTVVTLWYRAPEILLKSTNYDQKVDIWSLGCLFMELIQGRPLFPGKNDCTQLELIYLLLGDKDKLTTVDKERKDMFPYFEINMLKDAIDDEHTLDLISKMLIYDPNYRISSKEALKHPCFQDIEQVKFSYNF
Sequence of Calcium-dependent protein kinase 4 (Plasmodium falciparum (isolate 3D7)) (Q8IBS5 whole entry, looked up): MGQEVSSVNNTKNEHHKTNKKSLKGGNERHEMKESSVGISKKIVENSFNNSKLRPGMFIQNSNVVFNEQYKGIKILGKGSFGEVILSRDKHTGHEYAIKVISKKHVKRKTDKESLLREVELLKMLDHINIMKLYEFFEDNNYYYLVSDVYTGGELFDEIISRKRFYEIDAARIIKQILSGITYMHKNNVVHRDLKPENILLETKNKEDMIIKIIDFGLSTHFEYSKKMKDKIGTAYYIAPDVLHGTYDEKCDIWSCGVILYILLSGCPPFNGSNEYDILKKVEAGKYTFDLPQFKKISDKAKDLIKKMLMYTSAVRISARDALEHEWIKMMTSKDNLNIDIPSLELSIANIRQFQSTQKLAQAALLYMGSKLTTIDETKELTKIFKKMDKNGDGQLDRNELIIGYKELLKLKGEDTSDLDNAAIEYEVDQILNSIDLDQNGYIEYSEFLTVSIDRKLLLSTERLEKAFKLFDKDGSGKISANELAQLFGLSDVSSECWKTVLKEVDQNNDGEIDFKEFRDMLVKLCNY

With `COc1cc2c(Nc3ccc(NC(=O)c4ccccc4)cc3)ncnc2cc1OCCCN1CCOCC1`, the growth inhibition is 93% (active) in [1] and 99% (active) in [4]. Besides, the inhibition in test [2] was 14% (inactive); in test [3], 5% (inactive). The result in test [5], in [6], in [7] and in test [8] was inactive. In addition, in test [9], the remaining activity was 94.5% (inactive). For the same molecule, the half-maximal activity concentration (AC50) was 4.68 µM (active) in test [10]; 20.9 µM (active) in [11]; 18.7 µM (active) in test [12]; 1.32 µM (active) in [13]; 20.9 µM (active) in test [14]. In addition, in [15], the IC50 was 8.33 µM (active). Besides, the fold change is 1.01 (inactive) and 1.03 (inactive) in test [16] (setting [22]); 1 and 1.45 in [16] (setting [23]). For the same molecule, the cell count was 1920 and 4040 in test [16] (setting [24]); 1900 and 3920 in test [16] (setting [25]). Further, the z-score in test [17] (setting [26]) is -0.661 (inactive); in [17] (setting [27]), 0.628; in [18] it was -0.64 (inactive).

Take `CN(C)CCCSc1ccccc1NC(=O)C=Cc1ccccc1`: the growth inhibition in [1] was -3% (inactive); in test [4], 85% (active). In addition, the results for the inhibition in [2] and in test [3] were -4% (inactive) and -5% (inactive), respectively. Also, the result in test [5], in [6], in test [7] and in test [8] was inactive. The fold change is 0.957 (inactive) in [16] (setting [22]) and 1.81 in test [16] (setting [23]). For the same molecule, the figures for the cell count in test [16] (setting [24]) and in [16] (setting [25]) were 8880 and 9280, respectively. Moreover, the z-score in test [18] is -0.13 (inactive).

As for `CCc1ccc(OCc2ccccc2C(=O)Nc2ccc3nc(C)cc(N)c3c2)cc1`, the growth inhibition in [1] was 74% (active); in test [4] it was 99% (active). Besides, the inhibition in test [2] was 98% (active); in test [3], 0% (inactive). In addition, the outcome in [5], in test [6], in test [7] and in test [8] was inactive. Also, the remaining activity in test [9] was 108% (inactive). Further, the AC50 in [10] is 9.34 µM (active); in test [19], 11.8 µM (active); in [11], 3.32 µM (active); in [12], 3.32 µM (active); in test [20], 7.42 µM (active); in [13] it was 8.33 µM (active). For the same molecule, the AC50 in test [21] is 8.33 µM (active); in test [14], 5.25 µM (active). Further, the IC50 in test [15] is 9.34 µM (active). The fold change is 0.988 (inactive) and 0.896 (inactive) in [16] (setting [22]); 1.57 and 0.955 in test [16] (setting [23]). For the same molecule, the cell count in test [16] (setting [24]) is 1370 and 181; in [16] (setting [25]), 1390 and 202. In addition, the z-score was -0.512 (inactive) in test [17] (setting [26]), 0.826 in test [17] (setting [27]) and -0.7 (inactive) in test [18].

In the case of `Nc1nc(NCC2CCC(CNS(=O)(=O)c3cccc4ccccc34)CC2)nc2ccccc12` (centres undefined), the values for the growth inhibition in [1] and in [4] were 42% (inactive) and 97% (active), respectively. Also, the inhibition in test [2] was 9% (inactive); in test [3] it was 7% (inactive). The result in [5], in test [6], in [7] and in test [8] was inactive. For the same molecule, the remaining activity in test [9] is 92.3% (inactive). For the same molecule, the results for the fold change in test [16] (setting [22]) and in test [16] (setting [23]) were 0.954 (inactive) and 0.891, respectively. Further, the cell count in [16] (setting [24]) is 322; in test [16] (setting [25]) it was 338. For the same molecule, the z-score in test [18] was -0.705 (inactive).

For the origin of these results see PubChem BioAssay.
